Screens deposited in PubChem BioAssay by National Center for Advancing Translational Sciences (NCATS).
An excerpt weighted towards active compounds, which were near 21% of everything screened.
Pf growth 96h – inhibits malaria parasite growth, 96 h; P. falciparum luciferase reporter growth, 96 h; actives 6.9% (n = 320,000); AID 504834; Potency, µM (top dose mostly 28.7 µM), for the others: at the top dose activity change, negative = inhibition, hits mostly inhibitors; also: potency is read from the fitted curve at half-maximal effect; % is scaled to controls: 0 for no effect and ±100 for the full control effect
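Infected RBCs, 2% Hct / 0.05% parasitemia final; luciferase-reporter P. falciparum; cpd 96 h, 37 C, 5% CO2; luciferase detection reagent; luminescence.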
HCV inh – HCV inhibition; actives 3.4% (n = 340,000); AID 651820; Potency, µM (top dose mostly 41.8 µM), for the others: at the top dose activity change, negative = inhibition, hits mostly inhibitors; Huh7.5.1 HCVcc-Cre infection, luciferase reporter, 44 h; also: potency is read from the fitted curve at half-maximal effect; % is scaled to controls: 0 for no effect and ±100 for the full control effect
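Luciferase read-out (15 sec integration) after a 15 min room-temperature substrate step quantifies HCVcc-Cre infection. Cells, 1,000 per well, had compound added 4 h post-plating, then virus at ~0.5 moi, and were cultured 44 h.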
AMA1 RON2 block – inhibitors of Plasmodium falciparum AMA1-RON2 interaction. AlphaScreen AMA1-biotinylated RON2 peptide binding. Potency, µM (series often up to 58.2 µM), inactives show at the highest dose activity change, negative = inhibition, actives largely listed as inhibitors. actives 0.2% (n = 360,000);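 also: potency is read from the fitted curve at half-maximal effect; 0% = vehicle wells and -100% = peptide control; nearly all actives have a fitted effect of over 45% in size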
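AMA1 (3D7) with his tag at 25 nM final met compounds first, then biotinylated RON2 peptide at 25 nM; detection used donor plus acceptor beads, 10 µg/mL apiece, read by AlphaScreen after 30 min at room temperature.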
Shiga inhibitor – blocks Shiga toxin action in Vero cells; inhibition, % at 38.7 µM; AID 2315; actives 9.2% (n = 290,000); Vero cells, Shiga toxin protein synthesis inhibition reporter; in the data active = inhibition mostly above about 28%, no sharp cut-off; inactive = mostly below about 43%; also: 0% is about no effect
CHX counter – affects cycloheximide protein synthesis inhibition readout, counter-screen | cell reporter, cycloheximide protein synthesis inhibition counterscreen | max response, % | actives 12% (n = 300,000); in the data active = max response mostly above about 13%, no sharp cut-off; inactive = mostly below about 14%; also: read at 38.3 µM for the half of the compounds with a filed dose; 0% is about no effect
Pf growth 48h – inhibits P. falciparum growth in the first generation, 48 h; P. falciparum luciferase growth in erythrocytes, 48 h; Potency, µM (doses to about 28.7 µM), for the others: at the top dose activity change, negative = inhibition, hits mostly inhibitors; actives 5.9% (n = 310,000); AID 504832; also: potency is read from the fitted curve at half-maximal effect; % is scaled to controls: 0 for no effect and ±100 for the full control effect
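A one-generation exposure of luciferase-tagged malaria parasites in RPMI 1640/Albumax erythrocyte culture, 37 C and 5% CO2. Inhibition is inferred from decreased luminescence after adding detection reagent.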
Starred values were filed as active, the others as inactive; i = inactive; ? = inconclusive; . = no result given; [ ] = remark or other dose. Unless noted, calls follow the shape of the dose curve; as a rule, active = well fitted curve in the direction sought with a large enough effect; inconclusive = small, poorly fitted or top-dose-only effect, or another doubt; inactive = no such curve, though single readings can be large; an effect the other way counts as inactive or inconclusive.

SMILES | Pf growth 96h | HCV inh | AMA1 RON2 block | Shiga inhibitor | CHX counter | Pf growth 48h
O=c1[nH]ncc(NCCCO)c1Cl | 11.1% | 2.4% | -14.7% | -2.0 | -2.3 | 18.5%
COCc1ccc(C(=O)N2CCCC(C(=O)c3ccc(SC)cc3)C2)s1 (centres undefined) | ? | . | -14.6% | 12.2 | 15.3 | -6.1%
Nc1nonc1-n1nnc(C(=O)N/N=C/c2ccc(F)cc2)c1-c1ccc2c(c1)OCO2 | 0.0657µM* | 4.7% | 34.6% | -0.4 | -2.2 | 0.117µM*
Cc1c(OC(C(=O)O)c2ccccc2)ccc2c1oc(=O)c1ccccc12 (centres undefined) | ? | 1.0% | -18.7% | -6.9 | -1.2 | 25.0%
CCCCc1cn(C[C@H]2CC[C@@H]([C@@H]3CC[C@H](Cn4cc(CCCC)nn4)O3)O2)nn1 | ? | ? | 20.4% | -4.7 | -1.4 | 25.8%
COc1ccc(C(CNC(=O)c2ccc(-c3ccccc3Cl)o2)N2CCOCC2)cc1 (centres undefined) | ? | ? | -22.8% | . | . | 14.7µM*
CC(=O)Nc1cc2c(cc1NC(=O)Cn1nc(-c3ccc(F)cc3)ccc1=O)OCCO2 | -15.9% | -10.0% | 6.5% | -6.8 | -2.5 | 22.8%
COc1cccc(Cn2c(C(C)n3c(-c4cnccn4)nc4ccccc43)nc3ccccc32)c1 (centres undefined) | . | . | -12.1% | . | . | .
CC(=O)Nc1cc(-c2ccccc2CN(C)C)cn2c(-c3ccc(F)c(Cl)c3)cnc12 | . | . | -8.3% | . | . | .
Cc1c(NC(=S)NC(=O)Cc2ccccc2)cccc1C(=O)O | 44.0% | -0.4% | 15.6% | 10.3 | 11.0 | -3.4%
Nc1ccccc1-n1cccc1 | 31.6% | 18.5% | -3.3% | 12.8 | 13.3* | 87.1%
CC(C)(c1ccc(O)c([N+](=O)[O-])c1)c1ccc(O)c([N+](=O)[O-])c1 | . | 0.3% | 4.1% | . | . | .
Cc1nc2c(ccc3nc(NC(=O)C(c4ccccc4)c4ccccc4)sc32)s1 | 10.4µM* | 10µM* | 0.0% | -11.3 | -2.2 | 3.7µM*
O=C(CCCN1C(=O)c2cccc3cccc(c23)C1=O)NCc1cccs1 | 3.9% | 2.1% | -1.9% | 3.1 | -1.3 | -2.7%
COc1ccc(-c2ccc(-c3noc(C(C)C)n3)c(OC)n2)cc1 | -3.0% | 1.58µM* | 20.5% | 69.4 | 39.6* | 24.1%
O=S(=O)(/C=C/C=C/S(=O)(=O)c1ccccc1)c1ccccc1 | . | 8.91µM* | -3.3% | . | . | .
COCCN1C(=O)CN(S(C)(=O)=O)CC1(C)C(=O)Nc1c(C)cccc1C (centres undefined) | . | . | -2.3% | . | . | .
COc1cccc(CNCCc2cccc(F)c2)c1OC | 4.15µM* | 6.7% | -16.9% | . | -1.8 | -16.7%
O=C1NC(=Nc2ccccc2)S/C1=C/c1cccnc1 | 28.6% | -9.8% | -7.2% | 22.8 | 14.7 | 8.2%
O=[N+]([O-])c1cc(S(=O)(=O)C(F)(F)F)ccc1N1CCN(c2ccccc2)CC1 | ? | -3.0% | ? | -21.0 | -2.2 | -1.3%
c1cncc(-c2cn(C[C@H]3CC[C@@H]([C@@H]4CC[C@H](Cn5cc(-c6cccnc6)nn5)O4)O3)nn2)c1 | -13.4% | 10.2% | -2.4% | -2.5 | -3.5 | 5.8%
CC1=CC(=C2N=C(c3ccccc3)OC2=O)C=C(C)O1 | 40.1% | ? | -5.3% | 9.5 | 16.4 | -13.1%
CCOc1ccccc1NC(=O)CN(c1ccc(OC)cc1)S(=O)(=O)c1c(C)[nH]c(=O)[nH]c1=O | -1.1% | 14.9% | -0.4% | 5.4 | -2.2 | ?
O=c1c(Cl)c(NCCCO)cnn1-c1nc2ccccc2[nH]1 | 462.5% | 10µM* | 9.5% | 137.5* | 83.9* | 348.3%
O=C(Nc1cc(S(=O)(=O)N2CCCCC2)ccc1Oc1ccccc1)C1=COCCO1 | 10.4µM* | 22.4µM* | -4.3% | 5.1 | -2.0 | 10.4µM*
SMILES | Pf growth 96h | HCV inh | AMA1 RON2 block | Shiga inhibitor | CHX counter | Pf growth 48h
Cc1cc(Cl)ccc1OCC(=O)N1C(C)CCCC1C (centres undefined) | 110.7% | 8.9% | -4.1% | 73.1* | 20.4* | 14.3%
Cc1cccc(-n2c(C)nc3cc(C(=O)N4CCOCC4)ccc32)c1 | 4.4% | 0.9% | 9.0% | 17.3 | 13.4* | 11.5%
CCOc1ccc(N(CC(=O)Nc2ccc(OC)cc2)S(=O)(=O)c2c(C)noc2C)cc1 | 6.57µM* | 14.0% | 1.5% | 3.0 | -3.8 | .
COc1cc(/C=C(/NC(=O)c2ccccc2)C(=O)Nc2ccc(O)cc2)c([N+](=O)[O-])cc1OC | 10.4µM* | 0.0% | 17.6% | -3.6 | -0.2 | 1.1%
CCOc1ccccc1NC(=O)CCN(c1ccc(C)cc1)S(=O)(=O)c1ccccc1 | 11.7µM* | ? | -18.9% | 11.8 | -1.4 | ?
O=C(c1ccc2nc(N3CCOCC3)sc2c1)N1CCCC1 | -18.7% | ? | 6.5% | 8.1 | 9.2 | 16.5%
O=C1CSC(c2ccccn2)N1c1ccc(C(F)(F)F)cc1 (centres undefined) | ? | -27.1% | -4.7% | 9.7 | -4.9 | 2.94µM*
Cc1nc2ccccc2n1CC(O)COCC1CC=CCC1 (centres undefined) | 17.7% | 11.2µM* | 40.5% | 12.8 | -3.2 | ?
O=C1CCCN1CCCNCCCn1cnc2c(OCc3ccccc3)ncnc21 | . | -2.8%[8.37 µM] | 13.0% | . | . | .
C=CCSc1nc2sc3c(c2c(=O)n1-c1ccccc1)CCN(C)C3 | 0.586µM* | ? | -9.3% | -6.8 | -3.3 | ?
Cc1nc2c(ccc3nc(NC(=O)c4ccc5c(c4)OCCO5)sc32)s1 | ? | ? | 0.0% | 42.7 | 45.0* | 80.7%
O=C(Nc1cccc(S(=O)(=O)N2CCCCCC2)c1)C1CC(=O)N(c2ccc3c(c2)OCCO3)C1 (centres undefined) | -3.6% | ? | -10.8% | . | . | -6.9%
Brc1ccc(-c2csc(N/N=C/c3ccco3)n2)cc1 | ? | ? | 59.5% | 71.0* | 40.3* | ?
COc1cc(C(=S)N2CCOCC2)ccc1OS(=O)(=O)c1ccc(Cl)cc1 | 9.7% | 4.9% | 0.0% | 21.4 | -3.0 | -3.8%
CC(C)[C@H](NC(=O)C1CC(=O)N(c2ccc(F)cc2)C1)C(=O)N1CCCCC1 (some centres undefined) | -3.6% | 11.5% | 9.3% | -5.4 | 1.4 | -0.8%
Cc1nc(S/C(=C/c2ccc(OCc3ccc(C(=O)O)cc3)cc2)C(=O)O)n[nH]1 | -0.8% | 28.2% | ? | -16.4 | -4.1 | ?
COc1cccc(CN(C)C(=O)CSc2nc3ccccc3[nH]2)c1OC | 0.4% | -17.1% | 1.1% | 45.9* | 26.4* | -10.2%
Cc1nc(C)c(C(=O)NNS(=O)(=O)c2ccc3ccccc3c2)s1 | 28.2% | 12.6µM* | 44.3% | -11.7 | -0.6 | 8.1%
